Results from PubChem BioAssay (NCI).
The panel holds about 79,000 compounds, 15% with a hit somewhere; the sample as a whole holds those more often. A number with no mark means an inactive call. Calls of active or inactive are those of the source. Cut-off read from the data, not from the text of the source: active = growth inhibition above about 70%; inactive = the rest. Where a SMILES comes first, the peptide text is derived from it. The star is where a group is joined. Trt = c1ccc(C(c2ccccc2)(c2ccccc2)*)cc1; OtBu = CC(C)(C)O*

Experiments:
[1] = NCI Yeast Anticancer Drug Screen. Data for the rad50 strain (AID 155);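 note: 0% = growth of vehicle-only cultures of the same strain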; conditions: S. cerevisiae rad50 strain growth inhibition, hits give high values
How it was run: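 Readout: growth inhibition relative to vehicle-treated cultures. Compound exposure was carried out in a genetically defined yeast strain deficient in DNA damage repair.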

[2] = NCI Yeast Anticancer Drug Screen. Data for the mec2-1 strain (AID 157); conditions: S. cerevisiae mec2-1 strain, hits give high values
How it was run: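 mec2-1 yeast strain, carrying an alteration in DNA damage repair or cell cycle control, was exposed to compounds; growth inhibition was measured relative to vehicle-treated controls.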

[3] = NCI Yeast Anticancer Drug Screen. Data for the sgs1 mgt1 strain (AID 161);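 note: 0% = growth of cultures given vehicle only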; conditions: S. cerevisiae sgs1 mgt1 strain, hits give high values
How it was run: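 Compounds are added to genetically altered yeast, and growth is compared with cultures given vehicle alone to give percent inhibition.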

[4] = NCI Yeast Anticancer Drug Screen. Data for the cln2 rad14 strain (AID 165);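 note: 0% = growth equal to vehicle treated cultures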; conditions: S. cerevisiae cln2 rad14 strain, hits give high values
How it was run: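 Yeast carrying cln2 and rad14 alterations (cell cycle control and DNA damage repair) were exposed to compounds. Growth inhibition was measured against vehicle-treated controls.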

[5] = NCI Yeast Anticancer Drug Screen. Data for the bub3 strain (AID 167); conditions: S. cerevisiae bub3 mutant strain, hits give high values
How it was run: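 Readout: yeast growth inhibition, expressed relative to vehicle-only wells. The test organism is a mutant strain from a panel with lesions in DNA repair or checkpoint genes.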

[6] = NCI Yeast Anticancer Drug Screen. Data for the mlh1 rad18 strain (AID 175); conditions: S. cerevisiae mlh1 rad18 strain growth inhibition, hits give high values
How it was run: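 Growth inhibition of the yeast strain was measured after compound exposure and expressed relative to vehicle-treated controls. The strain carries defined defects in DNA damage repair.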

[7] = at 5.0 µM (retest, dose inferred, filed as 0.5)
[8] = at 50.0 µM (retest, dose inferred, filed as 5.0)

Structure (SMILES) | growth inhibition [1, 7] | growth inhibition [1, 8] | growth inhibition ([1]; at 50.0 µM) | growth inhibition [2, 7] | growth inhibition [2, 8] | growth inhibition ([2]; at 50.0 µM) | growth inhibition [3, 7] | growth inhibition [3, 8] | growth inhibition ([3]; at 50.0 µM) | growth inhibition [4, 7] | growth inhibition [4, 8] | growth inhibition ([4]; at 50.0 µM) | growth inhibition [5, 7] | growth inhibition [5, 8] | growth inhibition ([5]; at 50.0 µM) | growth inhibition [6, 7] | growth inhibition [6, 8] | growth inhibition ([6]; at 50.0 µM)
CCCCC(C)(C)OC(=O)Nc1ccc(Br)cc1 | 0% | 95% (active) | 96.3% (active) | -14% | 94% (active) | 86.2% (active) | -8% | 95% (active) | 97.8% (active) | 43% | 96% (active) | 84.2% (active) | -8% | 93% (active) | 35.5% | -2% | 96% (active) | 97.4% (active)
CCN(CC)CCCC(C)Nc1cc(C)nc2c1ccc1c2ccc2c(NC(C)CCCN(CC)CC)cc(C)nc21 (stereo not given) | -2% | 61% | 58.1% | -39% | 91% (active) | 53.7% | -1% | 59% | 49.5% | 7% | 20% | 71.4% (active) | -2% | 96% (active) | 96.3% (active) | -1% | 85% (active) | 54.2%
OCC(c1ccccc1)[P+](c1ccccc1)(c1ccccc1)c1ccccc1 (stereo not given) | 2% | 34% | 79.2% (active) | -8% | 45% | 49.9% | -9% | 0% | 74.3% (active) | -42% | -1% | 31.9% | 0% | 13% | 26.3% | -14% | 5% | 59.6%
O=C1NC(CSSCC2NC(=O)N(c3ccccc3)C2=O)C(=O)N1c1ccccc1 (stereo not given) | 8% | 94% (active) | 87.9% (active) | 11% | 97% (active) | 58.9% | 16% | 99% (active) | 93.6% (active) | 1% | 90% (active) | 58.1% | 4% | 98% (active) | 55.5% | 8% | 96% (active) | 95.2% (active)
O=C(C(=S)c1ccccc1)N(Cc1ccccc1)Cc1ccccc1 | -2% | 44% | 79.3% (active) | 1% | 25% | 88.9% (active) | 0% | 48% | 95.9% (active) | 0% | 27% | 59.4% | 4% | 41% | 93.8% (active) | 2% | 50% | 94.4% (active)
O=C(Nc1ccc(Br)cc1)c1cc(Br)c(O)c(Br)c1O | 21% | 99% (active) | 58.1% | 9% | 99% (active) | 98.8% (active) | 29% | 99% (active) | 59.9% | -5% | 99% (active) | 92.2% (active) | 11% | 99% (active) | 98.4% (active) | 24% | 99% (active) | 98% (active)
COc1ccc(NC(=O)Nc2ccc(Cl)cc2)nn1 | -1% | 4% | -10% | -4% | -3% | 20.4% | -3% | 3% | 1.3% | -14% | -8% | 33.8% | -9% | -7% | -8.05% | -7% | 3% | -3.9%
C(=C\c1cnnc2ccccc12)/c1ccco1 | 2% | 32% | 58.2% | 5% | 33% | 20.4% | 6% | 39% | 29.4% | 2% | 31% | 80.8% (active) | -2% | 27% | 18.8% | 2% | 40% | 39.8%
Cc1cc(N)c(C)c2c1[nH]c1ccc(Br)cc12 | 1% | 96% (active) | 54.1% | -3% | 89% (active) | 42.1% | -6% | 98% (active) | 77.2% (active) | -4% | 58% | 17.7% | -3% | 95% (active) | 87.2% (active) | 3% | 98% (active) | 38.5%
OC(CN1CCC(c2ccccc2)CC1)c1ccc(Br)cc1 (stereo not given) | 57% | 74% (active) | 87.7% (active) | 32% | 53% | 61.2% | 66% | 64% | 83.2% (active) | 64% | 77% (active) | 76.8% (active) | 58% | 93% (active) | 82.7% (active) | 80% (active) | 91% (active) | 80.5% (active)
CS(=O)(=O)c1cc(=O)c2ccccc2s1 | 6% | 99% (active) | 97.2% (active) | 23% | 99% (active) | 96.6% (active) | 21% | 99% (active) | 97.5% (active) | 10% | 99% (active) | 84.7% (active) | -3% | 100% (active) | 31.6% | 17% | 99% (active) | 97.8% (active)
Cc1ccc(-[n+]2cc([O-])on2)cc1 | -11% | 15% | 27.4% | -10% | -8% | 28.9% | -6% | 0% | -5.5% | -3% | -3% | 64.2% | 10% | 2% | 15.6% | -7% | 22% | 28.4%
C=Cc1nc(N)nc(-c2ccc(C)cc2)n1 | 7% | 91% (active) | 92.3% (active) | 12% | 94% (active) | 91.3% (active) | 3% | 95% (active) | 92.6% (active) | -8% | 74% (active) | 49.2% | 6% | 93% (active) | 86% (active) | 7% | 96% (active) | 95.2% (active)
O=C(c1ccccc1)C1C(c2ccccc2)OP(c2ccccc2)(c2ccccc2)(c2ccccc2)C1c1ccccc1 (stereo not given) | 83% (active) | 99% (active) | 99.7% (active) | 96% (active) | 99% (active) | 99.8% (active) | 83% (active) | 100% (active) | 99.8% (active) | 56% | 99% (active) | 99.5% (active) | 80% (active) | 99% (active) | 99.6% (active) | 84% (active) | 99% (active) | 99.8% (active)
CC(C)(C)OC(=O)CNC(=O)C(Cc1ccccc1)NC(=O)C(N)CSC(c1ccccc1)(c1ccccc1)c1ccccc1 (stereo not drawn) (H-Cys(Trt)-Phe-Gly-OtBu; configuration not given here) | -3% | 16% | 59.2% | -5% | 53% | 82.2% (active) | 0% | 41% | 76.5% (active) | -5% | 48% | 41.3% | 1% | 34% | 17.9% | -3% | 45% | 73.3% (active)
O=c1c(Cl)c(Cl)oc(Cl)c1Cl | 42% | 98% (active) | 79.2% (active) | 30% | 99% (active) | 98.3% (active) | 45% | 99% (active) | 88% (active) | 3% | 99% (active) | 94.5% (active) | 43% | 99% (active) | 98.8% (active) | 54% | 98% (active) | 97.2% (active)
COc1cc(CNC(=O)CCCCCCCCCCSC#N)ccc1O | 6% | 59% | 82.1% (active) | 5% | 43% | 85.2% (active) | 7% | 77% (active) | 83.6% (active) | 1% | 76% (active) | 81% (active) | 0% | 82% (active) | 86.7% (active) | 20% | 73% (active) | 81.2% (active)
COc1ccc2c(c1)C=C([N+](=O)[O-])C(C1OC(C)(C)OC1C1COC(C)(C)O1)O2 (stereo not given) | 17% | 12% | 7.3% | 22% | 24% | 65.2% | 24% | 14% | 16.5% | 19% | 11% | 45.1% | 48% | 43% | 0.6% | 24% | 21% | 19.8%
O=C1C=C(Br)C(=O)C12CCc1ccccc12 (stereo not given) | 99% (active) | 99% (active) | 99.7% (active) | 100% (active) | 99% (active) | 99.8% (active) | 93% (active) | 100% (active) | 99.5% (active) | 99% (active) | 99% (active) | 99.3% (active) | 99% (active) | 99% (active) | 99.6% (active) | 99% (active) | 99% (active) | 99.5% (active)
C[N+](C)(C)CCN(Cc1cccs1)c1ccccn1 | -2% | -9% | 20.2% | 8% | -16% | 29.9% | 2% | -20% | -37.8% | -27% | -111% | 72.2% (active) | -4% | -10% | -4.2% | -3% | -13% | -2.15%
